# Experiments:
# Assay in all cases: DAPPL (digital affinity profiling via proximity ligation, sequencing); 10 mM Tris-HCl pH 7.5, 50 mM NaCl, 1 mM DTT, 4% glycerol, room temperature, 30 min; GST-TFs on glutathione beads, 16-mer random dsDNA library, 0.1% formaldehyde crosslink after washing; high values mean tight binding
# FEV = molecular target: T1, FEV (Homo sapiens, UniProt Q99581 1-238); conditions: protein: recombinant; tags: N-terminal GST; dsDNA, one strand shown
# T1 sequence: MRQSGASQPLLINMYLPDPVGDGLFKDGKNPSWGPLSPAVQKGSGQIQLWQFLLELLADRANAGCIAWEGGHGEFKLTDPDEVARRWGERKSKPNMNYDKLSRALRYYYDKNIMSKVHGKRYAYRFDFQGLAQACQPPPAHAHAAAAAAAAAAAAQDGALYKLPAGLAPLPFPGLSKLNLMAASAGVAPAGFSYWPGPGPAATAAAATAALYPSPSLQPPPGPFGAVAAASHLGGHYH
# Method in brief: (§1)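 Human transcription factors were made in yeast as GST fusions, captured on glutathione beads and barcoded with DNA. With a tag-only sample included, the pool was incubated with 200 nmole of a random double-stranded 16-mer DNA library in Tris/NaCl/DTT/glycerol buffer at room temperature for 30 min, then crosslinked with 0.1% formaldehyde after washing, ligated by proximity, amplified and sequenced. For binding signal, each hexamer's read frequency for a factor is divided by its frequency for the tag-only sample.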
# ETV5 = ETV5 (Homo sapiens, UniProt P41161 1-510); conditions: protein: recombinant; tags: N-terminal GST; dsDNA, one strand shown
# Method in brief: as §1
# HSF1 = HSF1 (Homo sapiens, UniProt Q00613 1-529); conditions: protein: recombinant; tags: N-terminal GST; chain copies: 3; dsDNA, one strand shown
# Method in brief: as §1
# SPIC = molecular target: T2, SPIC (Homo sapiens, UniProt Q8N5J4 1-248); conditions: protein: recombinant; tags: N-terminal GST; dsDNA, one strand shown
# T2 sequence: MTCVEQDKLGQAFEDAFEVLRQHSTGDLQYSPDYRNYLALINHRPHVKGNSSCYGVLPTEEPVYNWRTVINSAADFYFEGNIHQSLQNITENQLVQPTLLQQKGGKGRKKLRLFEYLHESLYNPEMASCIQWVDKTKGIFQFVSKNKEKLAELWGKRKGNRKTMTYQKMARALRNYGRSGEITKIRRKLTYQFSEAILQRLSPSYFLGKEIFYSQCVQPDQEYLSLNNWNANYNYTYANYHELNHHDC
# Method in brief: as §1
# ELF4 = ELF4 (Homo sapiens, UniProt Q99607 1-663); conditions: protein: recombinant; tags: N-terminal GST; dsDNA, one strand shown
# Method in brief: as §1
# ELK4 = molecular target: T3, ELK4 (Homo sapiens, UniProt P28324-2 1-405); conditions: protein: recombinant; tags: N-terminal GST; dsDNA, one strand shown
# T3 sequence: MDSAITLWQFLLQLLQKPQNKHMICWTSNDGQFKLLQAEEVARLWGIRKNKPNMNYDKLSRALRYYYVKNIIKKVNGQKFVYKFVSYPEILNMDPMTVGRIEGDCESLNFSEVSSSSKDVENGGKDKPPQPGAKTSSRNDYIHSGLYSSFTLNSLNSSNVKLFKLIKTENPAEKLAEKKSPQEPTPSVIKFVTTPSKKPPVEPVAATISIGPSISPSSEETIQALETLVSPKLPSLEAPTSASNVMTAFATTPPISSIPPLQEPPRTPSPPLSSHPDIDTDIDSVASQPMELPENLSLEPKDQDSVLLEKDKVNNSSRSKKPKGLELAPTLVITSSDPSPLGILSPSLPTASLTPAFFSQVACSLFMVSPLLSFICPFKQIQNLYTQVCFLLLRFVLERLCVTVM
# Method in brief: as §1
# ETV2 = molecular target: T4, ETV2 (Homo sapiens, UniProt O00321 1-342); conditions: protein: recombinant; tags: N-terminal GST; dsDNA, one strand shown
# T4 sequence: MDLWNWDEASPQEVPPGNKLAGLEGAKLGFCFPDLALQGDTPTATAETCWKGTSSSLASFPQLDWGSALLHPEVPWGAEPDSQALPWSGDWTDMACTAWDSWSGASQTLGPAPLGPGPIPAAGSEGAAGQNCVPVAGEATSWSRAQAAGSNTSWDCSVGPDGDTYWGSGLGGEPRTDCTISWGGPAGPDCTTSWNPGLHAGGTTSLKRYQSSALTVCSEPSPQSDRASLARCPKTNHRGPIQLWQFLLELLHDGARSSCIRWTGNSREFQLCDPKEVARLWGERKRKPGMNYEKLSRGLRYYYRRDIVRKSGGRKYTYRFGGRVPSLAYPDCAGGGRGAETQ
# Method in brief: as §1
# ELF3 = molecular target: T5, ELF3 (Homo sapiens, UniProt P78545 1-371); conditions: protein: recombinant; tags: N-terminal GST; dsDNA, one strand shown
# T5 sequence: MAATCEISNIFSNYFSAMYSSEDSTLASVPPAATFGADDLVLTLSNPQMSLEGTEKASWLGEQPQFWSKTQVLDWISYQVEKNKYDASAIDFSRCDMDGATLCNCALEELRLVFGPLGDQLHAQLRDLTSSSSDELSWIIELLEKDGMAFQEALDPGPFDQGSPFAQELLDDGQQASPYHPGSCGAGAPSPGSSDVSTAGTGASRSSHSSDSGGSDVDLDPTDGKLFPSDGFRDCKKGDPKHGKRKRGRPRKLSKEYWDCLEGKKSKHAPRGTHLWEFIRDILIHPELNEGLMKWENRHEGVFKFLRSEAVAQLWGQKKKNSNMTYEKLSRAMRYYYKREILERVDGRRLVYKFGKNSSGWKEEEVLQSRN
# Method in brief: as §1
# CRX = CRX (Homo sapiens, UniProt O43186 1-299); conditions: protein: recombinant; tags: N-terminal GST; dsDNA, one strand shown
# Method in brief: as §1
# ETV1 = ETV1 (Homo sapiens, UniProt P50549 1-477); conditions: protein: recombinant; tags: N-terminal GST; dsDNA, one strand shown
# Method in brief: as §1
# ERF = molecular target: T6, ERF (Homo sapiens, UniProt P50548 1-548); conditions: protein: recombinant; tags: N-terminal GST; dsDNA, one strand shown
# T6 sequence: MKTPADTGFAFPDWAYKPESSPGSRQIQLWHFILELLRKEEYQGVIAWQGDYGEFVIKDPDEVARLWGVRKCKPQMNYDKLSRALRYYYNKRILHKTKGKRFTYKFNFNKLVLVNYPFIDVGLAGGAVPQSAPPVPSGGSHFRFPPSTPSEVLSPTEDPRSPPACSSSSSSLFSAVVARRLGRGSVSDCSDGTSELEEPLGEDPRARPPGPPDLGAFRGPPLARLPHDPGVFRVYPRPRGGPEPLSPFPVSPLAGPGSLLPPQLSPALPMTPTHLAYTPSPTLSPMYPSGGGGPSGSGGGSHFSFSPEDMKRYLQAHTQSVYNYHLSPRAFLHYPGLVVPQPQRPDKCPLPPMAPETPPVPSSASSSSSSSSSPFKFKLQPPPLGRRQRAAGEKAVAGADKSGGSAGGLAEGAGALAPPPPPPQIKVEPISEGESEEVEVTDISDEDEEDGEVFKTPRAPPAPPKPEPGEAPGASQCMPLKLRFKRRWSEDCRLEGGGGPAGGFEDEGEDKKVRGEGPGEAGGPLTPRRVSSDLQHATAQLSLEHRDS
# Method in brief: as §1
# ETV3L = molecular target: T7, ETV3L (Homo sapiens, UniProt Q6ZN32 1-361); conditions: protein: recombinant; tags: N-terminal GST; dsDNA, one strand shown
# T7 sequence: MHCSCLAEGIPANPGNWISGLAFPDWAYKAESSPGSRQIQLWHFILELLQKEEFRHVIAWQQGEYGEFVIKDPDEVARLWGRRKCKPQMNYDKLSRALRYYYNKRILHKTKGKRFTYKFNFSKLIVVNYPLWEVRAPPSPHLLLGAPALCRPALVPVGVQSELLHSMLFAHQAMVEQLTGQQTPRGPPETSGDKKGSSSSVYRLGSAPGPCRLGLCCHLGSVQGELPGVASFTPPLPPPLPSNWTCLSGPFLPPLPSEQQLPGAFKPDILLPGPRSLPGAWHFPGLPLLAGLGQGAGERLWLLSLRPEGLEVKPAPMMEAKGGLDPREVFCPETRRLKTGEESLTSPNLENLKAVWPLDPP
# Method in brief: as §1
# ETS2 = molecular target: T8, ETS2 (Homo sapiens, UniProt P15036 1-469); conditions: protein: recombinant; tags: N-terminal GST; dsDNA, one strand shown
# T8 sequence: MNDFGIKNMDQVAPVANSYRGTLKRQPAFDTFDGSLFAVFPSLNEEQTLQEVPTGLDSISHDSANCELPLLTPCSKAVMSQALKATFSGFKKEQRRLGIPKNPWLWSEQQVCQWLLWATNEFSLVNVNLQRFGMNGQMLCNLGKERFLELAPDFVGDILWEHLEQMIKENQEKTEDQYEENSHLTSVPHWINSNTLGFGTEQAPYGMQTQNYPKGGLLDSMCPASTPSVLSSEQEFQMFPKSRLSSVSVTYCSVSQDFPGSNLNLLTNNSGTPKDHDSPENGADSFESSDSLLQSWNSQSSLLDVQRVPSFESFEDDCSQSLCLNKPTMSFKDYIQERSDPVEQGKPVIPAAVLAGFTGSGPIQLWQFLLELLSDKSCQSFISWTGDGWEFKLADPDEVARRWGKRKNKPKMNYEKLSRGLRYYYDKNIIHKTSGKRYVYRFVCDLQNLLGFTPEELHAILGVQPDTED
# Method in brief: as §1
# SPDEF = molecular target: T9, SPDEF (Homo sapiens, UniProt O95238 1-335); conditions: protein: recombinant; tags: N-terminal GST; dsDNA, one strand shown
# T9 sequence: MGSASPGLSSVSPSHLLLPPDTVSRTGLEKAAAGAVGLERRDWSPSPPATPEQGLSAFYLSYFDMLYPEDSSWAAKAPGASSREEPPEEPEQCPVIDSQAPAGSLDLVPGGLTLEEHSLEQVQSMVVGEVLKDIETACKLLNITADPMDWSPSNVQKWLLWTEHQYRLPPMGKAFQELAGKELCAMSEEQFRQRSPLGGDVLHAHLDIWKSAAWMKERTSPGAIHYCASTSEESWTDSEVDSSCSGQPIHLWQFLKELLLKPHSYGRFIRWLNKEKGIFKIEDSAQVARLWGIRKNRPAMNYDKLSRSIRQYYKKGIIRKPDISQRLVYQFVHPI
# Method in brief: as §1
# ETV7 = molecular target: T10, ETV7 (Homo sapiens, UniProt Q9Y603 1-341); conditions: protein: recombinant; tags: N-terminal GST; dsDNA, one strand shown
# T10 sequence: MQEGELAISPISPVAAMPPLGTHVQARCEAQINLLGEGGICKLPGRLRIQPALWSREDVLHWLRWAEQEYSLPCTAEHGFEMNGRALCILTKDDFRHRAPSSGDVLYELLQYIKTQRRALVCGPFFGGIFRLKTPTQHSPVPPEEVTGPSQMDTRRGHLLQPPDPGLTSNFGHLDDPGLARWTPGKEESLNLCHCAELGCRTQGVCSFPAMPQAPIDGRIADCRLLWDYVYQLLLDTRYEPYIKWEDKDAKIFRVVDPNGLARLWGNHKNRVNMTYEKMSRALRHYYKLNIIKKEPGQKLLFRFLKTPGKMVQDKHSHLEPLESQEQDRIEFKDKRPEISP
# Method in brief: as §1
# ELF5 = molecular target: T11, ELF5 (Homo sapiens, UniProt Q9UKW6-2 1-255); conditions: protein: recombinant; tags: N-terminal GST; dsDNA, one strand shown
# T11 sequence: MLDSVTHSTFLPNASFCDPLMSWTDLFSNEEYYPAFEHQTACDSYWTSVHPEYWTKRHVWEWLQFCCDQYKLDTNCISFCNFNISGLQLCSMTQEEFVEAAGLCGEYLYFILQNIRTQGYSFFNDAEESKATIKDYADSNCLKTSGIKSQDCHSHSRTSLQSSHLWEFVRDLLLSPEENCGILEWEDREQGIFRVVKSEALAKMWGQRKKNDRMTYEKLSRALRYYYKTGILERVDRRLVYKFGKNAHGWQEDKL
# Method in brief: as §1
# ETV3 = molecular target: T12, ETV3 (Homo sapiens, UniProt P41162-2 1-143); conditions: protein: recombinant; tags: N-terminal GST; dsDNA, one strand shown
# T12 sequence: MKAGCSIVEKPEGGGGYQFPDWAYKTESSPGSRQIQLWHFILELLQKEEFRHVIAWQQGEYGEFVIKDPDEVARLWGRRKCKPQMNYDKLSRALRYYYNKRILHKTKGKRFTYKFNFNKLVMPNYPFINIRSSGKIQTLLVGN
# Method in brief: as §1
# ETV6 = ETV6 (Homo sapiens, UniProt P41212 1-452); conditions: protein: recombinant; tags: N-terminal GST; dsDNA, one strand shown
# Method in brief: as §1
# Sequence of HSF1 (Q00613 whole entry): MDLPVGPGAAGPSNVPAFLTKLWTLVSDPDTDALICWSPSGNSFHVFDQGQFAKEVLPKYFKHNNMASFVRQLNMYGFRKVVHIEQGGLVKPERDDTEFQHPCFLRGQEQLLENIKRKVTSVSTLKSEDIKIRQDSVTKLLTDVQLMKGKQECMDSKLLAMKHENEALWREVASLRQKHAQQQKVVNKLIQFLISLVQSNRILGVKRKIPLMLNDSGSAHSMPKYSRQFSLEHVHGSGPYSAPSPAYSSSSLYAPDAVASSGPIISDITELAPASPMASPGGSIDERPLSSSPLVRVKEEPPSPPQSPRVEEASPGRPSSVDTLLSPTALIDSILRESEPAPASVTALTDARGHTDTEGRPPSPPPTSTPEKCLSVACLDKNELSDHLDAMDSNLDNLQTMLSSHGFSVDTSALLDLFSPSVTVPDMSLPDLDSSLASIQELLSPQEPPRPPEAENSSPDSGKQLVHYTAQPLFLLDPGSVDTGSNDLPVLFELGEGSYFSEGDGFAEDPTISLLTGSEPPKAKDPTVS
# Sequence of CRX (O43186 whole entry): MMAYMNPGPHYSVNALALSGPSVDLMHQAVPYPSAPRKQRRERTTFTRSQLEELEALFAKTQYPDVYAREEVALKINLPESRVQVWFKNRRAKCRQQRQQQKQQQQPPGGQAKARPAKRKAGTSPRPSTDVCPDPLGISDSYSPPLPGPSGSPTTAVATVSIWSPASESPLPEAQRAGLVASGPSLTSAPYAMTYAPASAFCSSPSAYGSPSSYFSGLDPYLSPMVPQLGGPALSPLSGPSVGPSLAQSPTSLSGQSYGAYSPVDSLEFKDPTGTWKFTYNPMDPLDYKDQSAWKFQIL
# Sequence of ETV5 (P41161 whole entry): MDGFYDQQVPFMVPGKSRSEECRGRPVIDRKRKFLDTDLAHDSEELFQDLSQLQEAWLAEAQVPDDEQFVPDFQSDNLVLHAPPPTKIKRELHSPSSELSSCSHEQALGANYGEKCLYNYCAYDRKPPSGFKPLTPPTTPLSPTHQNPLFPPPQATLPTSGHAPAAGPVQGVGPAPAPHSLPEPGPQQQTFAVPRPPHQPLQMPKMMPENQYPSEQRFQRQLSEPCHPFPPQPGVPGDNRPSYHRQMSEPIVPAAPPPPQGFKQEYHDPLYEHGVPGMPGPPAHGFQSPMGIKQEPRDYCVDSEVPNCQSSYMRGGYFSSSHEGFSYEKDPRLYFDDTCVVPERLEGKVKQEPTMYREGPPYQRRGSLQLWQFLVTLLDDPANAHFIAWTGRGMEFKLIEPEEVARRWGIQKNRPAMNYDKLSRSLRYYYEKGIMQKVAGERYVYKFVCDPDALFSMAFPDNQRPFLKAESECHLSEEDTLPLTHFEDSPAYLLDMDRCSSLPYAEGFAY
# Sequence of ELF4 (Q99607 whole entry): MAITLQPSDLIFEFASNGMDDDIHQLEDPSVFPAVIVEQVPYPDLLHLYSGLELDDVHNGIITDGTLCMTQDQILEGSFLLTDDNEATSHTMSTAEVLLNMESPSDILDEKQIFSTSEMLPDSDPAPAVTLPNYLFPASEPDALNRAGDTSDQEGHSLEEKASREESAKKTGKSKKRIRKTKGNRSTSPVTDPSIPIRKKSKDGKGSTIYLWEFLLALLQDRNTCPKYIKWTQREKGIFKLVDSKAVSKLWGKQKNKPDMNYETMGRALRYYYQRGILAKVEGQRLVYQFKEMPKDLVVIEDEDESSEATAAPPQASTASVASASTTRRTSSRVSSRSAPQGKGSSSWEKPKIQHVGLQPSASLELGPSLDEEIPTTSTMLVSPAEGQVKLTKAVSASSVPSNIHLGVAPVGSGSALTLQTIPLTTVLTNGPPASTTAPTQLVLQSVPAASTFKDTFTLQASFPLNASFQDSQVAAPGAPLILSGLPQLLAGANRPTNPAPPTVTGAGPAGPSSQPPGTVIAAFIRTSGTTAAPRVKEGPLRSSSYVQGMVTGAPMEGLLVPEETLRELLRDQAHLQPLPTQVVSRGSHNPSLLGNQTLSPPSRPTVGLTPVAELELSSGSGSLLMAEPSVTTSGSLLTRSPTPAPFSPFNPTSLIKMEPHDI
# Sequence of ETV1 (P50549 whole entry): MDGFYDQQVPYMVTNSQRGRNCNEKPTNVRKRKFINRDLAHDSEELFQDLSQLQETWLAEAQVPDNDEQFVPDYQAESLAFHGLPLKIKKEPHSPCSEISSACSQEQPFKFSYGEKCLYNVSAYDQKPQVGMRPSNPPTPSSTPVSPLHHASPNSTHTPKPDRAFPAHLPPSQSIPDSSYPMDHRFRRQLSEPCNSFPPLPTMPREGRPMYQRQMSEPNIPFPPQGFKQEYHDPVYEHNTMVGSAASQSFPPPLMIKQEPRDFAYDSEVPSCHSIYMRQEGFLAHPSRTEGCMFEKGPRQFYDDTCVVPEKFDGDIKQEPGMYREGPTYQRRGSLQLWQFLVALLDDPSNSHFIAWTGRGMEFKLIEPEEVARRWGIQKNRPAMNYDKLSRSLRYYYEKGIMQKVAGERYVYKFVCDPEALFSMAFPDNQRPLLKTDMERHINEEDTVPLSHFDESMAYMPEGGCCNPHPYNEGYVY
# Sequence of ETV6 (P41212 whole entry): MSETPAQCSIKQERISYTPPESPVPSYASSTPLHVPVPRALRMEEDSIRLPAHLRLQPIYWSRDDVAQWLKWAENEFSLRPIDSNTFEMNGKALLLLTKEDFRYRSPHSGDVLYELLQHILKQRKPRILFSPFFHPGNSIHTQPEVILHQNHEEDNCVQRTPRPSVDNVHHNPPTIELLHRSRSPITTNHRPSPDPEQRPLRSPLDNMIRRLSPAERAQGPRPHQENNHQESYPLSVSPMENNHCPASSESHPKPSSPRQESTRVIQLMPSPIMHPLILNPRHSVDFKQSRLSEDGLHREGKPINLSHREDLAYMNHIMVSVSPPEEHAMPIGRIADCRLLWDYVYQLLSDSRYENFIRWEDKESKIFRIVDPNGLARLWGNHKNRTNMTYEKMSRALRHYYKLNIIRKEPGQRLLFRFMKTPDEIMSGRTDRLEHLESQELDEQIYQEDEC
sequence,measurement,setting,value
TCTCTT,binding signal,FEV,"1.41 fold enrichment (6-mer frequency, TF over GST control)"
same,binding signal,ETV5,"1.39 fold enrichment (6-mer frequency, TF over GST control)"
same,binding signal,HSF1,"1.39 fold enrichment (6-mer frequency, TF over GST control)"
same,binding signal,SPIC,"1.34 fold enrichment (6-mer frequency, TF over GST control)"
same,binding signal,ELF4,"1.34 fold enrichment (6-mer frequency, TF over GST control)"
same,binding signal,ELK4,"1.49 fold enrichment (6-mer frequency, TF over GST control)"
same,binding signal,ETV2,"1.37 fold enrichment (6-mer frequency, TF over GST control)"
same,binding signal,ELF3,"1.28 fold enrichment (6-mer frequency, TF over GST control)"
same,binding signal,CRX,"1.58 fold enrichment (6-mer frequency, TF over GST control)"
same,binding signal,ETV1,"1.42 fold enrichment (6-mer frequency, TF over GST control)"
same,binding signal,ERF,"1.37 fold enrichment (6-mer frequency, TF over GST control)"
same,binding signal,ETV3L,"1.49 fold enrichment (6-mer frequency, TF over GST control)"
same,binding signal,ETS2,"1.37 fold enrichment (6-mer frequency, TF over GST control)"
same,binding signal,SPDEF,"1.32 fold enrichment (6-mer frequency, TF over GST control)"
same,binding signal,ETV7,"1.17 fold enrichment (6-mer frequency, TF over GST control)"
same,binding signal,ELF5,"1.39 fold enrichment (6-mer frequency, TF over GST control)"
same,binding signal,ETV3,"1.44 fold enrichment (6-mer frequency, TF over GST control)"
same,binding signal,ETV6,"1.36 fold enrichment (6-mer frequency, TF over GST control)"

# Source: paper PMC7862700, “An all-to-all approach to the identification of sequence-specific readers for epigenetic DNA modifications on cytosine”
